Results as given in PubChem BioAssay (Tox21).
Inconclusive results are not listed. Calls of active or inactive are those of the source. Unless noted, calls follow the shape of the dose curve; as a rule, active = well fitted curve in the direction sought with a large enough effect in the repeat runs; inconclusive = weak or mixed curves; inactive = no such curve, though single readings can be large; an effect the other way counts as inactive or inconclusive.

Legend:
[1] = biological target: Peroxisome proliferator-activated receptor delta (Homo sapiens) (UniProt Q03181); assay: qHTS assay to identify small molecule agonists of the peroxisome proliferator-activated receptor delta (PPARd) signaling pathway (AID 743212; calls by dose curve;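 also: HEK293H cells with PPARd UAS beta-lactamase reporter GeneBLAzer system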)
In short: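 Beta-lactamase reporter readout: a ratiometric FRET signal from the LiveBLAzer substrate after 2 h at room temperature. Compound exposure at 37 °C in PPARδ-bla HEK293H cells driven by an upstream activator sequence.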

[2] = qHTS assay to identify small molecule antagonists of the peroxisome proliferator-activated receptor delta (PPARd) signaling pathway - cell viability counter screen (AID 743213); also: nearly all actives have a fitted effect of over 50% in size
In short: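 CellTiter-Glo was added to PPARd-bla HEK293H wells following 17 h compound treatment in the presence of 300 nM L165041. Luminescence was recorded after 30 min at room temperature.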

[3] = biological target: Peroxisome proliferator-activated receptor delta (Homo sapiens) (UniProt Q03181); assay: qHTS assay to identify small molecule antagonists of the peroxisome proliferator-activated receptor delta (PPARd) signaling pathway (AID 743215; active = well fitted inhibition curve with a large enough effect in the signal ratio in the repeat runs, not every such curve was filed as active; the % refers to the signal ratio;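 also: cells stimulated with agonist L165041 at 300 nM final during compound exposure; series mostly up to about 62 µM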)
In short: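 Here, a reporter line (HEK293H, beta-lactamase under a UAS) measures PPARd signaling. Compounds are tested against agonist L165041 at 300 nM final concentration over 17 h at 37 C, with fluorescence read after substrate.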

[4] = biological target: Bile acid receptor (Homo sapiens) (UniProt Q96RI1); assay: qHTS assay to identify small molecule antagonists of the farnesoid-X-receptor (FXR) signaling pathway (AID 743217; active = well fitted inhibition curve with a large enough effect in the signal ratio in the repeat runs, not every such curve was filed as active; the % refers to the signal ratio)
In short: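 Test compounds are pin-transferred onto FXR-bla HEK 293T cells, then chenodeoxycholic acid is added at 50 uM final. After 16 h at 37 °C, LiveBLAzer B/G substrate is applied for 2 h at room temperature and fluorescence read.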

[5] = qHTS assay to identify small molecule agonists of the farnesoid-X-receptor (FXR) signaling pathway - cell viability counter screen (AID 743218); also: nearly all actives have a fitted effect of over 45% in size
In short: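 Quantitative HTS counter screen measuring ATP-based viability via CellTiter-Glo luminescence in HEK 293T cells carrying a UAS-driven beta-lactamase reporter, after 16 h compound exposure at 37 C.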

[6] = biological target: Bile acid receptor (Homo sapiens) (UniProt Q96RI1); assay: qHTS assay to identify small molecule agonists of the farnesoid-X-receptor (FXR) signaling pathway (AID 743220; active = well fitted activation curve with a large enough effect in the signal ratio in the repeat runs, not every such curve was filed as active; the % refers to the signal ratio)
In short: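 FXR-UAS-bla HEK 293T cells carrying a UAS-driven beta-lactamase reporter were plated for 5 h at 37C/5% CO2, then exposed to DMSO-dissolved Tox21 10K compounds for 16 h at 37C. A LiveBLAzer B/G FRET substrate was loaded for 2 h at room temperature before fluorescence reading.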

[7] = qHTS assay to identify small molecule antagonists of the farnesoid-X-receptor (FXR) signaling pathway - cell viability counter screen (AID 743221; active = well fitted cell-killing curve with a large enough effect in the repeat runs, not every such curve was filed as active; also: nearly all actives have a fitted effect of over 50% in size)
In short: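 Cytotoxicity is taken from ATP luminescence (CellTiter-Glo, 30 min, room temperature) in FXR-bla HEK 293T cells previously incubated 16 h at 37 C with compound and chenodeoxycholic acid at 50 uM final.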

[8] = biological target: Vitamin D3 receptor (Homo sapiens) (UniProt P11473); assay: qHTS assay to identify small molecule agonists of the vitamin D receptor (VDR) signaling pathway (AID 743222; calls by dose curve)
In short: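 Tox21 cell reporter format: VDR-bla line, 16 h compound exposure in 5% CO2 at 37C, then fluorescence intensity after 2 h with LiveBLAzer B/G FRET substrate.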

[9] = biological target: Vitamin D3 receptor (Homo sapiens) (UniProt P11473); assay: qHTS assay to identify small molecule antagonists of the vitamin D receptor (VDR) signaling pathway (AID 743223; active = well fitted inhibition curve with a large enough effect in the signal ratio in the repeat runs, not every such curve was filed as active; the % refers to the signal ratio)
In short: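 Quantitative HTS in VDR-bla reporter cells stimulated with 1alpha,25-dihydroxyvitamin D3, 3 nM final. Compound exposure 16 h, 37C, 5% CO2. Read-out: beta-lactamase FRET substrate fluorescence, 2 h RT.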

[10] = qHTS assay to identify small molecule agonists of the vitamin D receptor (VDR) signaling pathway - cell viability counter screen (AID 743224); also: series mostly up to about 63 µM; nearly all actives have a fitted effect of over 50% in size
In short: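 CellTiter-Glo viability readout on VDR-bla cells, measured after 16 h of compound treatment at 37C in the same wells.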

Measured: outcome

Bile acid receptor (Homo sapiens), sequence (Q96RI1 whole entry, looked up): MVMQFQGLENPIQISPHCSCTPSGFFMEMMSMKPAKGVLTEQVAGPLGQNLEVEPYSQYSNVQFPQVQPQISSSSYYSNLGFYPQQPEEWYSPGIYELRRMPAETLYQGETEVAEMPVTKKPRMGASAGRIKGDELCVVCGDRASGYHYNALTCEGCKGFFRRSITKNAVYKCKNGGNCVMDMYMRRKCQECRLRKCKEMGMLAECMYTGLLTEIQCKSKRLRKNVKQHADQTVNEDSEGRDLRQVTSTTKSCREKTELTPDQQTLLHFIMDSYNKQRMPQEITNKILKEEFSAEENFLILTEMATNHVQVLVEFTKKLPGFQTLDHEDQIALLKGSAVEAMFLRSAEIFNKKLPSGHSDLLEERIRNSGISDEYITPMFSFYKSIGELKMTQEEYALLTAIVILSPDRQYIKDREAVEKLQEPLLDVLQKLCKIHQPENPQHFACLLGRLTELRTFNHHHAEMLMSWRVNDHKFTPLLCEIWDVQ
Vitamin D3 receptor (Homo sapiens), sequence (P11473 whole entry, looked up): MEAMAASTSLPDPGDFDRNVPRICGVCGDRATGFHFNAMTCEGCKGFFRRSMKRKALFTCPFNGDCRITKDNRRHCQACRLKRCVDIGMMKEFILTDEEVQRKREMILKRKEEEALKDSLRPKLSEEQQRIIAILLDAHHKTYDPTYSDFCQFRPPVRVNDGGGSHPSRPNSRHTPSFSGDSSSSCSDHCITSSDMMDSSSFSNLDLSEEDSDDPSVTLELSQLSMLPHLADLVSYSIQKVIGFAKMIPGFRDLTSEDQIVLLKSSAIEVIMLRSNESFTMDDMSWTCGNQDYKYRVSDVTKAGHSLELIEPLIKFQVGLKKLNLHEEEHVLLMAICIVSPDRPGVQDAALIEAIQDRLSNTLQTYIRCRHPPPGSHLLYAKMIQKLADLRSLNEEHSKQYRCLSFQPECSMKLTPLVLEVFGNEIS
Peroxisome proliferator-activated receptor delta (Homo sapiens), sequence (Q03181 whole entry, looked up): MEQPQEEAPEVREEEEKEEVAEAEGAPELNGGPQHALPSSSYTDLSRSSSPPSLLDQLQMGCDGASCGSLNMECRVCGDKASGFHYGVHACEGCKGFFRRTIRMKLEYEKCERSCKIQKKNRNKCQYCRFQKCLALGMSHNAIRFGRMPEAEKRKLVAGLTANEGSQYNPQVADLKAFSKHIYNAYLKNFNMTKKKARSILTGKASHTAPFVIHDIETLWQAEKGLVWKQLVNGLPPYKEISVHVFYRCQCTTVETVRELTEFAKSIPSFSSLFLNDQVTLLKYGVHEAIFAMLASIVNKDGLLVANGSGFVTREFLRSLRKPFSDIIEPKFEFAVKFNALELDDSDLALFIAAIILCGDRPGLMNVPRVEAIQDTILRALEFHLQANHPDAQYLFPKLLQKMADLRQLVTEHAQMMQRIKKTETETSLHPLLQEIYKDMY

COC(=O)c1ccc(C(=O)O)cc1
inactive: all assays above

C[C@H]1COc2c(C3(N)CC3)c(F)cc3c(=O)c(C(=O)O)cn1c23
inactive: all assays above

O=P(O)(O)C(O)(Cc1cccnc1)P(=O)(O)O
inactive: all assays above

Cc1cc(=O)oc2cc(O[C@@H]3SC[C@@H](O)[C@H](O)[C@H]3O)ccc12
not listed: [9]
inactive: all other assays above

COC(=O)c1ccc(NC(C)=O)cc1OC
not listed: [8] | [9]
inactive: all other assays above

CC(C)C(=O)Nc1cccc(C2CN3CCSC3=N2)c1 (stereo unspecified)
inactive: all assays above

CCCCCCCCC1CO1 (stereo unspecified)
inactive: all assays above

C/C=C(\C)C=O
inactive: all assays above

O=C(O)Cc1c(Cl)ccc(Cl)c1Cl
not listed: [8] | [9]
inactive: all other assays above

O=C(CCBr)N1CCN(C(=O)CCBr)CC1
inactive: all assays above

CC(C)(C)OC(=O)c1ccccc1C(=O)O
inactive: all assays above

CC(=O)c1ccc(O)c(C(N)=O)c1
not listed: [9] | [10]
inactive: all other assays above

Cc1ccccc1OCC(=O)O
not listed: [9]
inactive: all other assays above

CCCCCCCCCCCCCCCC(=O)OC
inactive: all assays above

CCCCN(CCCC)CCCCCCN(CCCC)CCCC
inactive: [1] | [2] | [3] | [5] | [7] | [8]

CNC(C)=O
not listed: [4] | [6]
inactive: all other assays above

CC(=O)SCC(CC(=O)c1ccc(C)cc1)C(=O)O (stereo unspecified)
not listed: [5]
inactive: all other assays above

O=C(O)P(=O)(O)O
not listed: [5]
inactive: all other assays above

CCCCCCCC(=O)N(C)C
not listed: [4] | [6]
inactive: all other assays above

COC(=O)C(c1ccccc1Cl)N1CCc2sccc2C1 (stereo unspecified)
not listed: [4] | [6]
inactive: all other assays above

O=Cc1ccccc1S(=O)(=O)O
not listed: [4] | [6]
inactive: all other assays above

NS(=O)(=O)c1cc2c(cc1C(F)(F)F)NCNS2(=O)=O
not listed: [5] | [6]
inactive: all other assays above

CC(C)(C)c1ccc(C(=O)CCCCl)cc1
not listed: [4] | [6]
inactive: all other assays above

Cc1ccc(O)c([N+](=O)[O-])c1
not listed: [5]
inactive: all other assays above

CC(C)(C)C(=O)CCc1ccc(Cl)cc1
not listed: [4] | [6]
inactive: all other assays above
